Data as given in PubChem BioAssay AID1159580 (chemical genetic matrix, 2015).
Screen size: about 5,500 compounds; about 2,000 (36%) were called active. Roughly 18% stayed inconclusive and do not appear here. Cut-off read from the data, not from the text of the source: active = normalized growth mostly below about 0.91 (no sharp cut-off); inconclusive = no clear call, values can overlap the other calls; inactive = mostly above about 0.92. This is one part of the list.

Assay: chemical genetic growth profiling, strain panel (AID 1159580);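 note: tested at 20 µM; growth read once vehicle control cultures reached saturation at 30 °C; 1 = growth at the plate median or of vehicle wells; lower values mean less growth of the strain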
Settings: growth OD

Measured: normalized growth

CCN(CC)CCNC(=O)c1cc(Br)c(N)cc1OC
inactive: S. cerevisiae deletion strains, locus YJR043C, strain POL32, stronger effect = lower value 0.917 | S. cerevisiae deletion strains, locus YJR066W, strain TOR1, stronger effect = lower value 0.933 | S. cerevisiae deletion strains, locus YKL009W, strain mrt4, stronger effect = lower value 0.955 | S. cerevisiae deletion strains, locus YKL068W, stronger effect = lower value 0.989 | S. cerevisiae deletion strains, locus YKL085W, strain MDH1 (second series), stronger effect = lower value 0.993 | S. cerevisiae deletion strains, locus YKL085W, strain MDH1, stronger effect = lower value 0.993 | S. cerevisiae deletion strains, locus YKL160W, strain elf1, stronger effect = lower value 0.985 | S. cerevisiae deletion strains, locus YKL190W, strain CNB1, stronger effect = lower value 0.982 | S. cerevisiae deletion strains, locus YKR001C, strain vps1, stronger effect = lower value 0.984 | S. cerevisiae deletion strains, locus YKR026C, strain gcn3, stronger effect = lower value 0.971 | S. cerevisiae deletion strains, locus YKR091W, strain srl3, stronger effect = lower value 0.99 | S. cerevisiae deletion strains, locus YLL001W, strain dnm1, stronger effect = lower value 1 | S. cerevisiae deletion strains, locus YLL026W, stronger effect = lower value 0.99 | S. cerevisiae deletion strains, locus YLL041C, strain sdh2, stronger effect = lower value 0.98 | S. cerevisiae deletion strains, locus YLR027C, strain aat2, stronger effect = lower value 0.992 | S. cerevisiae deletion strains, locus YLR039C, strain RIC1, stronger effect = lower value 0.974 | S. cerevisiae deletion strains, locus YLR058C, strain SHM2, stronger effect = lower value 0.971 | S. cerevisiae deletion strains, locus YLR102C, strain apc9, stronger effect = lower value 0.991 | S. cerevisiae deletion strains, locus YLR113W, strain HOG1, stronger effect = lower value 1.01 | S. cerevisiae deletion strains, locus YLR221C, strain rsa3, stronger effect = lower value 0.992 | S. cerevisiae deletion strains, locus YLR258W, strain gsy2, stronger effect = lower value 0.991 | S. cerevisiae deletion strains, locus YLR262C, strain YPT6 (second series), stronger effect = lower value 1.02 | S. cerevisiae deletion strains, locus YLR262C, strain YPT6, stronger effect = lower value 0.958 | S. cerevisiae deletion strains, locus YLR268W, strain sec22, stronger effect = lower value 0.983 | S. cerevisiae deletion strains, locus YLR320W, strain mms22, stronger effect = lower value 1.01 | S. cerevisiae deletion strains, locus YLR330W, strain CHS5, stronger effect = lower value 1 | S. cerevisiae deletion strains, locus YLR342W, strain FKS1 (second series), stronger effect = lower value 1.08 | S. cerevisiae deletion strains, locus YLR342W, strain FKS1, stronger effect = lower value 0.991 | S. cerevisiae deletion strains, locus YLR357W, strain rsc2, stronger effect = lower value 0.974 | S. cerevisiae deletion strains, locus YLR370C, strain arc18, stronger effect = lower value 0.994 | S. cerevisiae deletion strains, locus YLR371W, strain rom2, stronger effect = lower value 0.995 | S. cerevisiae deletion strains, locus YLR384C, strain iki3, stronger effect = lower value 0.991 | S. cerevisiae deletion strains, locus YLR418C, strain cdc73, stronger effect = lower value 1.04 | S. cerevisiae deletion strains, locus YML016C, strain PPZ1, stronger effect = lower value 0.994 | S. cerevisiae deletion strains, locus YML032C, strain rad52, stronger effect = lower value 0.968 | S. cerevisiae deletion strains, locus YML120C, strain ndi1, stronger effect = lower value 0.99 | S. cerevisiae deletion strains, locus YML124C, strain tub3, stronger effect = lower value 0.98 | S. cerevisiae deletion strains, locus YMR058W, strain fet3, stronger effect = lower value 0.982 | S. cerevisiae deletion strains, locus YMR078C, strain ctf18, stronger effect = lower value 0.988 | S. cerevisiae deletion strains, locus YMR125W, strain sto1, stronger effect = lower value 0.975 | S. cerevisiae deletion strains, locus YMR129W, stronger effect = lower value 0.986 | S. cerevisiae deletion strains, locus YMR205C, strain PFK2, stronger effect = lower value 1.03 | S. cerevisiae deletion strains, locus YMR223W, strain ubp8, stronger effect = lower value 1.02 | S. cerevisiae deletion strains, locus YMR231W, strain pep5, stronger effect = lower value 1 | S. cerevisiae deletion strains, locus YMR307W, strain GAS1, stronger effect = lower value 1.07 | S. cerevisiae deletion strains, locus YNL067W, strain RPL9B, stronger effect = lower value 0.964 | S. cerevisiae deletion strains, locus YNL071W, strain lat1, stronger effect = lower value 0.987 | S. cerevisiae deletion strains, locus YNL153C, strain GIM3, stronger effect = lower value 0.961 | S. cerevisiae deletion strains, locus YNL183C, strain NPR1, stronger effect = lower value 0.956 | S. cerevisiae deletion strains, locus YNL209W, strain ssb2, stronger effect = lower value 0.988 | S. cerevisiae deletion strains, locus YNL233W, strain BNI4, stronger effect = lower value 0.957 | S. cerevisiae deletion strains, locus YNL248C, strain rpa49, stronger effect = lower value 0.969 | S. cerevisiae deletion strains, locus YNL250W, strain rad50, stronger effect = lower value 0.986 | S. cerevisiae deletion strains, locus YNL271C, strain bni1, stronger effect = lower value 0.988 | S. cerevisiae deletion strains, locus YNL298W, strain CLA4, stronger effect = lower value 0.985 | S. cerevisiae deletion strains, locus YNL307C, strain MCK1, stronger effect = lower value 0.981 | S. cerevisiae deletion strains, locus YNL322C, strain KRE1 (second series), stronger effect = lower value 0.987 | S. cerevisiae deletion strains, locus YNR049C, strain mso1, stronger effect = lower value 0.969 | S. cerevisiae deletion strains, locus YNR052C, strain pop2, stronger effect = lower value 0.992 | S. cerevisiae deletion strains, locus YOL006C, strain TOP1, stronger effect = lower value 0.879 | S. cerevisiae deletion strains, locus YOL012C, strain htz1 1.14 | S. cerevisiae deletion strains, locus YOL147C, strain pex11, stronger effect = lower value 0.989 | S. cerevisiae deletion strains, locus YOR001W, strain rrp6, stronger effect = lower value 0.966 | S. cerevisiae deletion strains, locus YOR061W, strain CKA2, stronger effect = lower value 0.97 | S. cerevisiae deletion strains, locus YOR069W, strain VPS5, stronger effect = lower value 0.992 | S. cerevisiae deletion strains, locus YOR070C, strain gyp1, stronger effect = lower value 0.996 | S. cerevisiae deletion strains, locus YOR080W, strain dia2, stronger effect = lower value 0.975 | S. cerevisiae deletion strains, locus YOR083W, strain WHI5, stronger effect = lower value 0.978 | S. cerevisiae deletion strains, locus YOR106W, strain vam3, stronger effect = lower value 0.992 | S. cerevisiae deletion strains, locus YOR136W, strain idh2, stronger effect = lower value 0.977 | S. cerevisiae deletion strains, locus YOR144C, strain elg1, stronger effect = lower value 0.998 | S. cerevisiae deletion strains, locus YOR184W, strain ser1, stronger effect = lower value 0.987 | S. cerevisiae deletion strains, locus YOR231W, strain MKK1, stronger effect = lower value 0.96 | S. cerevisiae deletion strains, locus YOR265W, strain rbl2, stronger effect = lower value 0.996 | S. cerevisiae deletion strains, locus YOR270C, strain vph1, stronger effect = lower value 1.01 | S. cerevisiae deletion strains, locus YOR290C, strain snf2, stronger effect = lower value 0.956 | S. cerevisiae deletion strains, locus YOR316C, strain cot1, stronger effect = lower value 0.975 | S. cerevisiae deletion strains, locus YPL051W, strain arl3, stronger effect = lower value 0.981 | S. cerevisiae deletion strains, locus YPL078C, strain atp4, stronger effect = lower value 0.975 | S. cerevisiae deletion strains, locus YPL106C, strain sse1, stronger effect = lower value 0.965 | S. cerevisiae deletion strains, locus YPL240C, strain hsp82, stronger effect = lower value 0.98 | S. cerevisiae deletion strains, locus YPL256C, strain CLN2, stronger effect = lower value 0.963 | S. cerevisiae deletion strains, locus YPR119W, strain clb2, stronger effect = lower value 0.99 | S. cerevisiae deletion strains, locus YPR141C, strain kar3, stronger effect = lower value 0.99 | S. cerevisiae deletion strains, locus YPR163C, strain tif3, stronger effect = lower value 0.998 | S. cerevisiae deletion strains, locus YPR167C, strain met16, stronger effect = lower value 0.991 | S. cerevisiae deletion strains, strain wtn01, stronger effect = lower value 1.03 | S. cerevisiae strains, strain wild type, stronger effect = lower value 0.987
